Compounds with a hit are over-represented: about 3.8% of the library has one in this group of screens.
luminol inh ctr – quenches luminol chemiluminescence in Nox1 counter-screen; HRP/luminol/H2O2 chemiluminescence counterscreen; inhibition, % at 6.7 µM; 0.4% of 16,000 active; AID 1823; also: reference of the scale not given here
PME-1 Maybridge – inhibitors of human PME-1 in Maybridge library; inhibition, % at 9 µM; Q9Y570; recombinant PME-1, FP-Rh probe fluorescence polarization; 0.5% of 16,000 active; in the data active = inhibition above about 30%
rat GALR2 ag – GALR2 (rat) receptor agonism. cell-based GALR2 agonist screen. 0.5% of 16,000 active. activation, % at 10 µM. O08726; in the data active = activation above about 15%
NOTCH agonist – NOTCH pathway agonism. NOTCH signaling luciferase reporter cells, luminescence. activation, % at 2.5 µM. 0.4% of 15,000 active; in the data active = activation above about 2.2%
Nox1 inhibitor – blocks human NADPH oxidase 1 activity; 0.81% of 16,000 active; inhibition, % at 6.7 µM; AID 1792; Q9Y5S8; HT29 cells, luminol chemiluminescence ROS
S1P1 agonist – S1P1 (human) receptor agonism; P21453; S1P1 agonist cell-based reporter assay; activation, % at 4.5 µM; 1.5% of 16,000 active; AID 1044; in the data active = activation above about 80%
Target sequence (P21453 whole entry, looked up): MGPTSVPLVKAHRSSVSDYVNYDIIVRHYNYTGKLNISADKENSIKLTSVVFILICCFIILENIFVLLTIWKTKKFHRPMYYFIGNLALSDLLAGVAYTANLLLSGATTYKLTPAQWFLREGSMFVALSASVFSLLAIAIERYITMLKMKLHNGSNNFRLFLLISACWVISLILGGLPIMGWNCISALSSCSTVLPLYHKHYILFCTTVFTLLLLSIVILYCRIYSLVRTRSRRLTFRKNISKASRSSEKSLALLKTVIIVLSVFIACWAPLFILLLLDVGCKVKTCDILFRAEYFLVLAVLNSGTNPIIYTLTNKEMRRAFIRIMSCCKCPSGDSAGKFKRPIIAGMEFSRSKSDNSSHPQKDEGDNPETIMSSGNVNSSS
Of the large screens only hits and unclear results are named; the others gave an inactive call. Rule as the data show it, unless noted: active = inhibition above about 75%; inactive = the rest.

Cc1cc(S(=O)(=O)NNc2ncnc3c2cnn3C)c(C)cc1Cl	Nox1 inhibitor 102
N#C/C(=C\c1cccs1)C(=O)N1CCOCC1	S1P1 agonist 100 (no result: NOTCH agonist)
CCOC(=O)C(=CNc1nc(-c2cc(C#N)c(=O)[nH]c2C)cs1)C(=O)OCC	none
Cc1c(NCN2C(=O)CCC2=O)cc2c(c1[N+](=O)[O-])C(C)(C)CC2(C)C	S1P1 agonist 81
COc1ccc(/C(N)=N/OC(=O)c2ccccc2)cc1OC1CCCC1	S1P1 agonist 102
CCCCCC[n+]1ccccc1/C=C/c1ccc(N(C)C)cc1	S1P1 agonist 113
N#CC1=Cc2ccccc2C2NN3C(C#N)=Cc4ccccc4C3NN12 (centres undefined)	none
Cc1c(CC(=O)Nc2ccccc2)sc2ccccc12	none
Cc1ccc(C(=O)CSc2nc3ccccc3c(=O)[nH]2)cc1	none
COc1ccccc1NS(=O)(=O)c1ccc(Cl)s1	PME-1 Maybridge 32 (no result: NOTCH agonist)
O=C(Cc1csc2ccccc12)Nc1ccc(F)cc1	PME-1 Maybridge 58
COc1ccc(C(=O)CSc2n[nH]c(=O)n2Cc2ccco2)cc1	NOTCH agonist 2.2
O=C(NC(=O)N1CCOCC1)c1nnc(-c2ccccc2)o1	none
COc1ccccc1NNC(=O)c1cc(C(C)(C)C)nn1Cc1ccccc1	Nox1 inhibitor 91
CC(=O)OC1C[C@H](n2cc(C)c(=O)[nH]c2=O)O[C@@H]1COS(=O)(=O)c1ccc(C)cc1 (some centres undefined)	NOTCH agonist 3.0
COCCCNC(=S)Nc1ccc(C)cc1	none
S=c1[nH]nc(-c2ccc(Cl)cc2Cl)n1-c1cccnc1	none
CC1CN(c2ccc(NS(=O)(=O)c3ccccc3)cc2C(=O)O)CC(C)O1 (centres undefined)	Nox1 inhibitor 84
COC(=O)c1sccc1NS(=O)(=O)c1ccc(C(=O)OC)n1C	none
COC(=O)c1sc2ccccc2c1OS(=O)(=O)c1ccc(Cl)cc1	none
COc1ccc(-n2nnnc2/C=C/N2CCN(c3cccc(C(F)(F)F)c3)CC2)cc1	none
Cc1cc2c(N)cccc2nn1	PME-1 Maybridge 106
CSC(=NCc1c(Cl)cccc1Oc1ccccc1)NC#N	none (no result: NOTCH agonist)
NNC(=O)c1cnn(-c2ccc(Cl)cc2)c1C(F)(F)F	none
COCCCNC(=S)NNC(=S)Nc1ccccc1	Nox1 inhibitor 91
S=c1[nH]nc(Cc2ccsc2)n1Cc1ccccc1	luminol inh ctr 93
COc1ccccc1Nc1ccc([N+](=O)[O-])c2nonc12	none
O=C(c1cnn(-c2ccc(Cl)cc2)c1C(F)(F)F)N1CCN(c2ncnc3ccsc23)CC1	S1P1 agonist 97
FC(F)(F)c1nnc(Nc2cccnc2)s1	NOTCH agonist 4.5
Cn1ncc2c(NNC(=O)c3cc(Cl)cc(Cl)c3)ncnc21	none
CC(=NCCc1ccccc1)C1CCOC1=O (centres undefined)	S1P1 agonist 114
O=C(Nc1ccccc1)Nc1nnc(C(F)(F)F)s1	S1P1 agonist 109
S=c1[nH]nc(-c2cccc3ccccc23)n1-c1cccnc1	luminol inh ctr 89
c1ccc(N2CC3CCc4ccccc4C3=N2)cc1 (centres undefined)	rat GALR2 ag 23
CC1CN(c2ccc(NC(=O)c3ccco3)cc2C(=O)O)CC(C)O1 (centres undefined)	none
CNC(=O)Cc1csc2ccc(Cl)cc12	none
O=C1CSCC(=O)N1c1ccc(-c2csnn2)cc1	none
O=C(Nc1ccc(Oc2ccccc2)cc1)c1cnccn1	none
COC(=O)c1ccc(S(=O)(=O)NNC(=O)c2c(O)c3sccc3[nH]c2=O)n1C	luminol inh ctr 78
CC(C)/C(=N/NC(=O)c1ccc(Cl)cc1)C(=O)O	none
CC(C)(C)OC(=O)N[C@@H](Cc1ccccc1)c1n[nH]c(=S)n1CC1CCCO1 (some centres undefined)	luminol inh ctr 97
COc1ccc(Oc2cc(C#N)c(C#N)cc2Oc2ccc(OC)cc2)cc1	none
CSc1ccc(C(F)(F)F)cc1NC=C(C#N)C#N	S1P1 agonist 89
Cc1c(N=NC2=C(O)CC(C)(C)CC2=O)cc2c(c1[N+](=O)[O-])C(C)(C)CC2(C)C	none
CN(C)C=Nc1cc(C(C)(C)C)on1	none
CCn1cc(C(=O)O)c(=O)c2cc(Cl)ccc21	none
CC(C)(C)C(=O)OCc1nc(-c2ccc3c(c2)OCO3)cs1	S1P1 agonist 92
CC(=O)C1C(=O)C=C(/C=C/c2ccccc2)CC1c1ccccc1 (centres undefined)	S1P1 agonist 99
O=C(CSc1nnc(-c2ccc(C(F)(F)F)cc2)o1)c1ccc(F)cc1	none
O=C(NC(=O)N1CCOCC1)c1ccc([N+](=O)[O-])s1	S1P1 agonist 89
c1ccc(NC2CCCCC2)nc1	none
CC(C)(C)OC(=O)NCc1n[nH]c(=S)n1Cc1ccccc1	none
O=C(NCc1ccc(F)cc1F)c1ccc(Cl)cc1Cl	none
O=C(/C=C/C(=O)c1ccc(F)cc1)c1ccc(F)cc1	none
C=CCN1C(=N)SC2CS(=O)(=O)CC21 (centres undefined)	none
FC(F)(F)c1cccc(-c2csc(C3COc4ccccc4O3)n2)c1 (centres undefined)	none
O=C(Nc1ccc(Cl)cc1)ONC=NC1=C(c2ccccc2)C(=O)c2ccccc21	none
Cn1nccc1NC(=O)c1ccccc1C(=O)O	none
COc1ccccc1NS(=O)(=O)c1ccccc1[N+](=O)[O-]	none
N#CC(C#N)=NNc1ccc2c(c1)OCCO2	S1P1 agonist 94
CCC(=O)N1c2cc(Cl)ccc2-n2c(nn(C(=O)CC)c2=O)N1C(=O)CC	Nox1 inhibitor 88
CN(C)C(=O)/C=C/c1ccccc1	none
COc1cc2ncnc(NNS(=O)(=O)c3cc(C)c(Cl)cc3C)c2cc1OC	PME-1 Maybridge 32, Nox1 inhibitor 101
Cc1cc2c(NC(=O)c3ccccc3C(=O)O)cccc2nn1	none
Cc1nn(C)c(C)c1NC(=O)/C(C#N)=C\N(C)C	none
CN1CCN(c2ccc(NS(=O)(=O)c3cccc(C(F)(F)F)c3)cc2)CC1	Nox1 inhibitor 94
O=C(CSc1nc2ccccc2c(=O)[nH]1)c1cc2ccccc2o1	S1P1 agonist 92
Cc1nn(C)c(C)c1Nc1n[nH]c(N)n1	Nox1 inhibitor 77
COc1ccc(OC)c(OCCOCCOc2cc(OC)ccc2OC)c1	none
CC(=O)c1csc(CS(=O)(=O)Cc2cccc(C(F)(F)F)c2)n1	none
N#Cc1ccc(N2CCN(C(=O)c3ccc(OC(F)(F)F)cc3)CC2)cc1	none
O=C(Cc1ccccc1)NC1CCN(C(=O)Cc2ccccc2)CC1	none
CSc1ccc([N+](=O)[O-])cc1C(=O)/C=C/N(C)C	none
Fc1cc(Br)c(-n2cccc2)c(Br)c1	none
O=S(=O)(Nc1ccc(N2CCCCC2)cc1)c1ccccc1	Nox1 inhibitor 101
CNC(=O)n1nc(C)c(Cc2csc3ccc(Cl)cc23)c1C	PME-1 Maybridge 48
CCCc1c(OCCCOc2ccc3c(=O)c(-c4ccccc4)coc3c2)ccc(C(C)=O)c1O	S1P1 agonist 95
CC(=O)Nc1ccc(F)cc1NC=C(C#N)C#N	none
